CHX counter – counter-screen for Shiga toxin inhibitors: cycloheximide protein synthesis inhibition | cell reporter, cycloheximide protein synthesis inhibition counterscreen | max response, % | hit rate 12% among 300,000 | AID 2314; in the data active = max response mostly above about 13%, no sharp cut-off; inactive = mostly below about 14%; also: read at 38.3 µM for the half of the compounds with a filed dose; 0% is about no effect
Pf growth 96h – inhibits malaria parasite growth, 96 h | P. falciparum luciferase reporter growth, 96 h | Potency, µM (highest dose often 28.7 µM), without a hit: top-dose activity change, negative = inhibition, hits mostly inhibitors | hit rate 6.9% among 320,000; also: potency is read from the fitted curve at half-maximal effect; % is scaled to controls: 0 for no effect and ±100 for the full control effect
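P. falciparum expressing integrated firefly luciferase grown in erythrocytes (2% hematocrit, 0.05% parasitemia final) with compounds for 96 hours at 37 C, 5% CO2. Growth inhibition read as loss of luminescence after adding luciferase detection reagent.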
Pf growth 48h – inhibits P. falciparum growth in the first generation, 48 h; P. falciparum luciferase growth in erythrocytes, 48 h; Potency, µM (doses to about 28.7 µM), without a hit: at the highest dose activity change, negative = inhibition, hits mostly inhibitors; hit rate 5.9% among 310,000; AID 504832; also: potency is read from the fitted curve at half-maximal effect; % is scaled to controls: 0 for no effect and ±100 for the full control effect
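Luciferase-expressing parasites in RBCs, 2% Hct / 0.1% parasitemia final; RPMI 1640 + 0.5% Albumax; 37 C, 5% CO2, one generation; luminescence read-out, lower signal = inhibition.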
Shiga toxin inh – inhibitors of Shiga toxin in Vero cells | hit rate 9.2% among 290,000 | inhibition, % at 38.7 µM | Vero cells, Shiga toxin protein synthesis inhibition reporter; in the data active = inhibition mostly above about 28%, no sharp cut-off; inactive = mostly below about 43%; also: 0% is about no effect
FBPA Giardia inh – Giardia lamblia aldolase inhibition | Potency, µM (series often up to 59.6 µM), for inactives: at the highest dose activity, negative = inhibition, actives largely listed as inhibitors | purified Giardia FBPA | AID 2451 | hit rate 0.71% among 290,000 | A8B2U2; also: potency is read from the fitted curve at half-maximal effect; % is scaled to controls: 0 for no effect and ±100 for the full control effect; nearly all actives have a fitted effect of over 55% in size
Target sequence (A8B2U2 whole entry, looked up): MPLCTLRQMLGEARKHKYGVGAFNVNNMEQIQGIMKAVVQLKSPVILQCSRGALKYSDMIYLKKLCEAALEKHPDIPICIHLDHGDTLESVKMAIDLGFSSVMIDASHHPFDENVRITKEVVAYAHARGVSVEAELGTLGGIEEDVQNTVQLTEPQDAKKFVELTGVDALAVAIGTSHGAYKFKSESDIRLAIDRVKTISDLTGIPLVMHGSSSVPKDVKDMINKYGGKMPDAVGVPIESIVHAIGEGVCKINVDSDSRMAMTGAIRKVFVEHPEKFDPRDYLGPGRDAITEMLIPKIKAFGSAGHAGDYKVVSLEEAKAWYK
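Giardia FBPA (40 nM reagent) was preincubated 10 min at RT with compound (up to 57.5 uM final), then substrate plus GAPDH/TPI/NAD/arsenate coupling system with diaphorase/resazurin was added; resorufin fluorescence (525/598 nm) was read after 20 min.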
NS1 inh – inhibitors of influenza NS1 protein function. hit rate 0.4% among 270,000. Potency, µM (doses to about 46.1 µM), for the others: at the top dose activity, positive = more growth; calls by dose curve; also: potency is read from the fitted curve at half-maximal effect; actives are rising curves; nearly all actives have a fitted effect of over 50% in size
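S. cerevisiae expressing influenza A NS1, grown in glucose, washed, then diluted 1:100 into pH 6.0 -URA galactose medium with 23 nl compound. Growth recovery read as OD600; NS1-free strain serves as control.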
Active calls of the source: *; ? = inconclusive; / = no result given. Only some compounds are listed: those with a hit (about 21% of all), similar ones and a draw of the others. Unless noted, calls follow the shape of the dose curve; as a rule, active = well fitted curve in the direction sought with a large enough effect; inconclusive = small, poorly fitted or top-dose-only effect, or another doubt; inactive = no such curve, though single readings can be large; an effect the other way counts as inactive or inconclusive.

SMILES | CHX counter | Pf growth 96h | Pf growth 48h | Shiga toxin inh | FBPA Giardia inh | NS1 inh
CCC(=O)NCCc1nc2cc(NC(=O)c3cccs3)ccc2n1C | 16.9* | 171.2% | 289.8% | 47.9* | -1.0% | /
CC(C)c1ccc(NC(=O)C2CC(=O)Nc3nc4ccccc4n32)cc1 (stereo unspecified) | 22.8* | 6.2% | 2.6% | 18.4 | 4.5% | 4.5%
CC(=O)c1ccc(NC(=O)C2CC(=O)N(Cc3ccccc3)C2)cc1 (stereo unspecified) | 28.8* | / | 53.7% | 101.0* | 3.3% | 9.7%
Cn1c(SCC(=O)NC(=O)NCc2ccccc2)nnc1C(F)(F)F | / | -7.5% | -3.3% | / | / | /
N#Cc1c(-c2ccccc2)cc(-c2ccc(O)cc2)nc1N | -1.1 | -12.1% | ? | 7.8 | 0.1% | -18.7%
Cc1ccc(/C=N/NC(=S)NCCc2ccccc2)s1 | 17.1 | ? | 11.7µM* | 12.0 | 8.5% | /
COc1cc(NC(=O)C2CCCO2)c(OC)cc1Cl (stereo unspecified) | -3.5 | -21.1% | 1.4% | -6.3 | 3.2% | -7.6%
O=C(NNc1nc(-c2ccc(Br)cc2)cs1)c1ccco1 | 31.4* | -28.9% | 1.65µM* | 80.5* | 4.9% | 17.6%
Cc1nc(C)c(C(=O)OCC(=O)N(C)c2ccccc2)s1 | / | 17.6% | 7.3% | / | / | /
Cc1ccccc1CCN(C(=O)Cn1nnc2ccccc21)C(C(=O)NC(C)(C)C)c1ccsc1 (stereo unspecified) | 10.8 | 1.17µM* | ? | -4.7 | 1.2% | 3.9%
COc1ccc(/C=N\NC(=O)c2cc(O)c(O)c(O)c2)cc1COc1ccc(C(=O)OCC(C)C)cc1 | 5.9 | ? | 2.94µM* | 30.0 | ? | 5.6%
N#C/C(=C/c1ccc(O)c([N+](=O)[O-])c1)C(=O)Nc1ccccc1 | 26.5* | -9.9% | 41.2% | 50.6* | -21.6% | /
CSc1ncccc1C(=O)NNc1cc(Cl)ccc1Cl | 1.0 | -5.5% | -19.5% | 12.6 | 4.6% | -56.1%
O=C(CCS(=O)(=O)c1ccc(Br)s1)Nc1ccccc1Br | 14.6 | 10.4% | 17.9% | 26.1 | -0.1% | /
CCc1ccccc1Nc1nn2c(=O)c3ccc(C(=O)NCCCOC(C)C)cc3nc2s1 | / | ? | 13.1µM* | / | / | /
COc1ccc(-c2cc(C(=O)OC(C)C(=O)Nc3c(C)n(C)n(-c4ccccc4)c3=O)c3ccccc3n2)cc1 (stereo unspecified) | -6.4 | -0.6% | 24.8% | -10.2 | -4.2% | -9.8%
Cc1ccc(S(=O)(=O)c2nc(-c3ccccc3)oc2NCc2cccnc2)cc1 | 0.5 | ? | ? | -6.1 | 2.2% | -49.4%
COc1ccc(Nc2nc(N)c([N+](=O)[O-])c(NCCO)n2)cc1 | 10.6 | -26.7% | -24.6% | 34.7 | -2.5% | 5.1%
c1ccc2c(c1)NCCS2 | 46.7* | 8.8% | 6.1% | 80.4* | -22.9% | ?
CC(C)CN(C(=O)c1cccs1)C1CCS(=O)(=O)C1 (stereo unspecified) | / | 1.6% | 1.3% | / | / | /
O=c1[nH]c2cc3c(cc2cc1CN(Cc1nnnn1C1CCCC1)C1CCCC1)OCCO3 | 19.1 | 9.28µM* | / | 49.2 | -4.9% | 4.3%
COc1ccc(CC(=O)N/N=C/c2ccc(-c3cccc(C(=O)O)c3)o2)cc1OC | 71.1* | 150.4% | 47.9% | 194.8* | -11.3% | 7.6%
O=C(Cc1nc2ccccc2s1)c1ccc(O)cc1O | 40.5* | 50.7% | ? | 64.6* | -8.7% | -55.2%
O=S(=O)(c1cccc(-c2nc3ccccc3s2)c1)N1CCOCC1 | 14.0 | ? | / | 2.2 | -2.2% | 5.5%
